Results filed as inconclusive are left out. Calls of active or inactive are those of the source. The calls were made as follows: active = hit-call score of the fitted dose curve at least 0.9, where 1 is the maximum; inconclusive = response in the unintended direction; inactive = score below 0.9.
target: Cellular tumor antigen p53 (Homo sapiens) (UniProt P04637); experiment: TOX21_p53_BLA_p4_ratio: Tox21 HCT-116 p53 Agonism Beta-lactamase Assay, Ratio, Phase 4 (AID 2283601)
Method in brief: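 Signal is the blue/green (460nm/530nm) ratio of cleaved versus uncleaved CCF4-AM substrate, read after 2 h substrate loading. Cells were HCT116 carrying the p53-responsive beta-lactamase reporter, dosed 16 h at 37C, 5% CO2; CellTiter-Glo measured in parallel.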

Chain of Cellular tumor antigen p53 (Homo sapiens) (P04637 whole entry, looked up): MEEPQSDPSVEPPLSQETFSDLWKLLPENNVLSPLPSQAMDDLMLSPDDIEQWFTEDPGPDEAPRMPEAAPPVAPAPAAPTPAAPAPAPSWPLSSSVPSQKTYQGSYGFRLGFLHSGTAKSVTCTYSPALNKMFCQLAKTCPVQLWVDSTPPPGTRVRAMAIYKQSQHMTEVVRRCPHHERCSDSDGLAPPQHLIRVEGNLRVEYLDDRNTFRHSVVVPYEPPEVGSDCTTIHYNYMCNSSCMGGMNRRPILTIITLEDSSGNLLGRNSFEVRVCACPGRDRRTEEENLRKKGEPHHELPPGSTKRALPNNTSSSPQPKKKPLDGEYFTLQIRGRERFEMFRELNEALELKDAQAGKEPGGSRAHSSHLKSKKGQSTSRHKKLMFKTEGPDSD

Row | Compound | outcome | AC50
1 | CNC(=O)N(C)c1nnc(C(C)(C)C)s1 | inactive | 
2 | Clc1nc(Cl)nc(Nc2ccccc2Cl)n1 | inactive | 
3 | Nc1cnn(-c2ccccc2)c(=O)c1Cl | inactive | 
4 | COP(=O)(OC)O/C(C)=C/C(=O)N(C)C | inactive | 
5 | CN/C(=N\[N+](=O)[O-])NCc1cnc(Cl)s1 | inactive | 
6 | CN=C=S | inactive | 
7 | CC(C)Nc1nc(Cl)nc(NC(C)C)n1 | inactive | 
8 | CCOP(=S)(OCC)Oc1nc(Cl)n(C(C)C)n1 | inactive | 
9 | N#CN=C1SCCN1Cc1ccc(Cl)nc1 | inactive | 
10 | COC(=O)c1c(C(F)F)nc(C(F)(F)F)c(C2=NCCS2)c1CC(C)C | inactive | 
11 | O=P(O)(O)CCCl | inactive | 
12 | CC(C)C1(C)N=C(c2ncccc2C(=O)O)NC1=O (stereo unspecified) | inactive | 
13 | COC(=O)NC(=S)Nc1ccccc1NC(=S)NC(=O)OC | inactive | 
14 | CCOc1nc(C(Cl)(Cl)Cl)ns1 | inactive | 
15 | CCNP(=S)(OC)O/C(C)=C/C(=O)OC(C)C (stereo unspecified) | inactive | 
16 | COc1cc(OC)nc(NC(=O)NS(=O)(=O)c2ncccc2OCC(F)(F)F)n1 | inactive | 
17 | CCN(CC)c1nc(C)cc(OP(=S)(OC)OC)n1 | inactive | 
18 | CCOc1nc(F)cc2nc(S(=O)(=O)Nc3c(Cl)cccc3Cl)nn12 | inactive | 
19 | CCCCOCN(C(=O)CCl)c1c(CC)cccc1CC |  | 66 µM (active)
20 | CNC(=O)Oc1cccc2ccccc12 | inactive | 
21 | N#Cc1c(Cl)cccc1Cl | inactive | 

test system: not listed separately; experiment: Tanguay_ZF_120hpf_MORT_legacy: (Legacy) Oregon State University Tanguay Lab 120 Hour Post-fertilization zebrafish Assay for Mortality (AID 2283633)
Method in brief: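 Dechorionated Tropical 5D wild-type zebrafish embryos, one per well from 6 hpf, were statically exposed at 28C in the dark until 120 hpf (0.64% DMSO final). Mortality was scored as present/absent by brightfield microscopy, fitted positively versus DMSO.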

Row | Compound | outcome
22 | CNC(=O)N(C)c1nnc(C(C)(C)C)s1 | inactive
23 | Clc1nc(Cl)nc(Nc2ccccc2Cl)n1 | inactive
24 | Nc1cnn(-c2ccccc2)c(=O)c1Cl | inactive
25 | COP(=O)(OC)O/C(C)=C/C(=O)N(C)C | inactive
26 | CC(C)=CC1C(C(=O)OCc2coc(Cc3ccccc3)c2)C1(C)C (stereo unspecified) | inactive
27 | CN/C(=N\[N+](=O)[O-])NCc1cnc(Cl)s1 | inactive
28 | CN=C=S | inactive
29 | CC(C)Nc1nc(Cl)nc(NC(C)C)n1 | inactive
30 | Cc1cnc(C2=NC(C)(C(C)C)C(=O)N2)c(C(=O)O)c1 (stereo unspecified) | inactive
31 | CCCC(=NOCC)C1=C(O)CC(CC(C)SCC)CC1=O (stereo unspecified) | inactive
32 | CCOP(=S)(OCC)Oc1nc(Cl)n(C(C)C)n1 | inactive
33 | CCOc1cc(C(C)(C)C)ccc1C1COC(c2c(F)cccc2F)=N1 (stereo unspecified) | inactive
34 | N#CN=C1SCCN1Cc1ccc(Cl)nc1 | inactive
35 | COC(=O)c1c(C(F)F)nc(C(F)(F)F)c(C2=NCCS2)c1CC(C)C | inactive
36 | O=P(O)(O)CCCl | inactive
37 | Clc1cccc(C(Cl)(Cl)Cl)n1 | inactive
38 | COc1cc(Cl)c(OC)cc1Cl | inactive
39 | CC(C)C1(C)N=C(c2ncccc2C(=O)O)NC1=O (stereo unspecified) | inactive

Row | Compound | outcome
40 | CC1(C)CON(Cc2ccccc2Cl)C1=O | inactive
41 | COC(=O)NC(=S)Nc1ccccc1NC(=S)NC(=O)OC | inactive
42 | CCOc1nc(C(Cl)(Cl)Cl)ns1 | inactive
43 | COCc1cnc(C2=NC(C)(C(C)C)C(=O)N2)c(C(=O)O)c1 (stereo unspecified) | inactive
44 | CCSC(=O)N1CCCCCC1 | inactive
45 | O=C(O)c1c(Cl)ccc2cc(Cl)cnc12 | inactive
46 | CCC(C)n1c(=O)[nH]c(C)c(Br)c1=O (stereo unspecified) | inactive
47 | CCNP(=S)(OC)O/C(C)=C/C(=O)OC(C)C (stereo unspecified) | inactive
48 | Cc1cc(C)nc(Nc2ccccc2)n1 | inactive
49 | COc1cc(OC)nc(NC(=O)NS(=O)(=O)c2ncccc2OCC(F)(F)F)n1 | inactive
50 | CCN(CC)c1nc(C)cc(OP(=S)(OC)OC)n1 | inactive
51 | CS(=O)(=O)c1cc(C(F)(F)F)ccc1C(=O)c1cnoc1C1CC1 | inactive
52 | CCOc1nc(F)cc2nc(S(=O)(=O)Nc3c(Cl)cccc3Cl)nn12 | inactive
53 | CCCCOCN(C(=O)CCl)c1c(CC)cccc1CC | inactive
54 | CNC(=O)Oc1cccc2ccccc12 | inactive
55 | N#Cc1c(Cl)cccc1Cl | inactive
56 | Cc1nc(N(C)C)nc(OC(=O)N(C)C)c1C | inactive
